# Source: PubChem BioAssay (NCI)
# Compounds without any hit were thinned out: in the full panel of roughly 79,000, 15% have a hit. Values without a mark were called inactive. The source made the active and inactive calls. Rule as the data show it: active = growth inhibition above about 70%; inactive = the rest.
# Key:
# [1] = NCI Yeast Anticancer Drug Screen. Data for the rad52 strain (AID 147);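 also: 0% = growth of vehicle-treated control cultures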; conditions: S. cerevisiae rad52 mutant growth inhibition, hits give high values
# Outline: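 The repair-mutant yeast strain was incubated with compounds, then growth was read and inhibition derived relative to vehicle.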
# [2] = NCI Yeast Anticancer Drug Screen. Data for the wt1 strain (AID 149);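 also: 0% = growth of vehicle-treated wt1 cultures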; conditions: S. cerevisiae wt1 strain (SPY 50644) growth inhibition, hits give high values
# Outline: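 Using yeast strain wt1, compound-induced growth inhibition was determined against vehicle-treated cultures.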
# [3] = NCI Yeast Anticancer Drug Screen. Data for the rad50EPP+ strain (AID 151);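 also: 0% = growth of vehicle-treated control cultures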; conditions: S. cerevisiae rad50 mutant strain, hits give high values
# Outline: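 Vehicle-normalised growth inhibition; rad50EPP+ yeast strain, altered in DNA damage repair, compound-treated.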
# [4] = NCI Yeast Anticancer Drug Screen. Data for the mgt1 strain (AID 153); conditions: S. cerevisiae mgt1 mutant growth inhibition, hits give high values
# Outline: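 Vehicle-normalized growth inhibition is determined in mgt1 yeast, a strain selected for a defined alteration in DNA repair or cell cycle control.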
# [5] = NCI Yeast Anticancer Drug Screen. Data for the rad50 strain (AID 155);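 also: 0% = growth of vehicle-only cultures of the same strain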; conditions: S. cerevisiae rad50 strain growth inhibition, hits give high values
# Outline: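 Relative growth inhibition (compound vs vehicle) was measured in yeast with a defined repair-gene alteration.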
# [6] = NCI Yeast Anticancer Drug Screen. Data for the mec2-1 strain (AID 157); conditions: S. cerevisiae mec2-1 strain, hits give high values
# Outline: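 Mutant yeast (mec2-1) grown with compound; growth inhibition relative to vehicle control reported.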
# [7] = NCI Yeast Anticancer Drug Screen. Data for the rad14 strain (AID 159);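 also: 0% = growth of vehicle-treated control cultures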; conditions: S. cerevisiae rad14 strain growth inhibition, hits give high values
# Outline: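 Screen for anticancer potential: a yeast strain altered in DNA damage repair is grown with compound, and reduced growth is quantified against vehicle controls.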
# [8] = NCI Yeast Anticancer Drug Screen. Data for the sgs1 mgt1 strain (AID 161);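 also: 0% = growth of cultures given vehicle only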; conditions: S. cerevisiae sgs1 mgt1 strain, hits give high values
# Outline: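 Yeast cells carrying a defined DNA-repair defect were exposed to test compounds. Growth inhibition was measured relative to vehicle-treated controls.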
# [9] = NCI Yeast Anticancer Drug Screen. Data for the CLN2oe strain (AID 163);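 also: 0% = growth of vehicle-only control cultures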; conditions: S. cerevisiae CLN2oe strain, hits give high values
# Outline: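 Compounds are applied to yeast harbouring a defined cell-cycle control change; reduced growth compared with vehicle-treated controls gives the value.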
# [10] = NCI Yeast Anticancer Drug Screen. Data for the cln2 rad14 strain (AID 165);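 also: 0% = growth equal to vehicle treated cultures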; conditions: S. cerevisiae cln2 rad14 strain, hits give high values
# Outline: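 Readout is yeast growth inhibition versus vehicle-treated controls, using a strain with cln2 and rad14 alterations exposed to compound.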
# [11] = NCI Yeast Anticancer Drug Screen. Data for the bub3 strain (AID 167); conditions: S. cerevisiae bub3 mutant strain, hits give high values
# Outline: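 Screening used yeast with an engineered genetic alteration affecting cell cycle control. Compound-exposed cultures were compared with vehicle cultures, and reduced growth was taken as inhibition.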
# [12] = NCI Yeast Anticancer Drug Screen. Data for the wt2 strain (AID 169);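 also: 0% = growth of vehicle-treated yeast cultures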; conditions: S. cerevisiae wt2 strain growth inhibition, hits give high values
# Outline: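 Against vehicle-treated controls, the growth of yeast exposed to each compound was compared, and the inhibition was recorded.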
# [13] = NCI Yeast Anticancer Drug Screen. Data for the mlh1 strain (AID 171);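 also: 0% = growth of vehicle-treated control cultures of the same strain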; conditions: S. cerevisiae mlh1 strain growth inhibition, hits give high values
# Outline: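 Measured: yeast growth. Reference: vehicle-treated controls. Organism: strain with a defined alteration affecting DNA damage repair or cell cycle control, treated with compound.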
# [14] = NCI Yeast Anticancer Drug Screen. Data for the sgs1 strain (AID 173);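 also: 0% = growth of vehicle-only control cultures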; conditions: S. cerevisiae sgs1 mutant, hits give high values
# Outline: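 Each compound was added to cultures of the altered yeast strain. Growth was recorded, and inhibition was derived by comparison with vehicle controls.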
# [15] = NCI Yeast Anticancer Drug Screen. Data for the mlh1 rad18 strain (AID 175); conditions: S. cerevisiae mlh1 rad18 strain growth inhibition, hits give high values
# Outline: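 Genetically defined yeast (DNA repair-deficient) exposed to compounds; growth inhibition determined relative to vehicle.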
# [16] = NCI Yeast Anticancer Drug Screen. Data for the rad18 strain (AID 177); conditions: S. cerevisiae rad18 mutant growth inhibition, hits give high values
# Outline: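 Vehicle-treated cultures served as the baseline for scoring compound-induced growth inhibition in DNA-repair-mutant yeast.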
# [17] = at 5.0 µM (retest, dose inferred, filed as 0.5)
# [18] = at 50.0 µM (retest, dose inferred, filed as 5.0)
smiles,measurement,setting,value
CN(C)CC1=Nc2cccc3cccc(c23)N1,growth inhibition,[1]; at 1.2 µM,-4%
same,growth inhibition,[1]; at 3.7 µM,-6%
same,growth inhibition,[1]; at 11.0 µM,-10%
same,growth inhibition,[1]; at 33.0 µM,2%
same,growth inhibition,[1]; at 100.0 µM,60%
same,growth inhibition,[2]; at 1.2 µM,2%
same,growth inhibition,[2]; at 3.7 µM,-5%
same,growth inhibition,[2]; at 11.0 µM,-6%
same,growth inhibition,[2]; at 33.0 µM,-4%
same,growth inhibition,[2]; at 100.0 µM,21%
same,growth inhibition,[3]; at 1.2 µM,-2%
same,growth inhibition,[3]; at 3.7 µM,-3%
same,growth inhibition,[3]; at 11.0 µM,-2%
same,growth inhibition,[3]; at 33.0 µM,-8%
same,growth inhibition,[3]; at 100.0 µM,13%
same,growth inhibition,[4]; at 1.2 µM,-9%
same,growth inhibition,[4]; at 3.7 µM,-1%
same,growth inhibition,[4]; at 11.0 µM,-7%
same,growth inhibition,[4]; at 33.0 µM,9%
same,growth inhibition,[4]; at 100.0 µM,87% (active)
same,growth inhibition,[5]; at 1.2 µM,-7%
same,growth inhibition,[5]; at 3.7 µM,1%
same,growth inhibition,[5]; [17],-17%
same,growth inhibition,[5]; at 11.0 µM,4%
same,growth inhibition,[5]; at 33.0 µM,51%
same,growth inhibition,[5]; [18],30%
same,growth inhibition,[5]; at 50.0 µM,90.8% (active)
same,growth inhibition,[5]; at 100.0 µM,79% (active)
same,growth inhibition,[6]; at 1.2 µM,-3%
same,growth inhibition,[6]; at 3.7 µM,-3%
same,growth inhibition,[6]; [17],-12%
same,growth inhibition,[6]; at 11.0 µM,-5%
same,growth inhibition,[6]; at 33.0 µM,3%
same,growth inhibition,[6]; [18],17%
same,growth inhibition,[6]; at 50.0 µM,87.4% (active)
same,growth inhibition,[6]; at 100.0 µM,85% (active)
same,growth inhibition,[7]; at 1.2 µM,-2%
same,growth inhibition,[7]; at 3.7 µM,0%
same,growth inhibition,[7]; at 11.0 µM,1%
same,growth inhibition,[7]; at 33.0 µM,51%
same,growth inhibition,[7]; at 100.0 µM,88% (active)
same,growth inhibition,[8]; [17],-21%
same,growth inhibition,[8]; [18],41%
same,growth inhibition,[8]; at 50.0 µM,88.6% (active)
same,growth inhibition,[9]; at 1.2 µM,-4%
same,growth inhibition,[9]; at 3.7 µM,-8%
same,growth inhibition,[9]; at 11.0 µM,5%
same,growth inhibition,[9]; at 33.0 µM,3%
same,growth inhibition,[9]; at 100.0 µM,61%
same,growth inhibition,[10]; [17],-39%
same,growth inhibition,[10]; [18],-16%
same,growth inhibition,[10]; at 50.0 µM,6.8%
same,growth inhibition,[11]; at 1.2 µM,-5%
same,growth inhibition,[11]; at 3.7 µM,-4%
same,growth inhibition,[11]; [17],-26%
same,growth inhibition,[11]; at 11.0 µM,-3%
same,growth inhibition,[11]; at 33.0 µM,17%
same,growth inhibition,[11]; [18],58%
same,growth inhibition,[11]; at 50.0 µM,90% (active)
same,growth inhibition,[11]; at 100.0 µM,85% (active)
same,growth inhibition,[12]; at 1.2 µM,-2%
same,growth inhibition,[12]; at 3.7 µM,-5%
same,growth inhibition,[12]; at 11.0 µM,-6%
same,growth inhibition,[12]; at 33.0 µM,10%
same,growth inhibition,[12]; at 100.0 µM,64%
same,growth inhibition,[13]; at 1.2 µM,0%
same,growth inhibition,[13]; at 3.7 µM,-12%
same,growth inhibition,[13]; at 11.0 µM,-5%
same,growth inhibition,[13]; at 33.0 µM,24%
same,growth inhibition,[13]; at 100.0 µM,87% (active)
same,growth inhibition,[14]; at 1.2 µM,-1%
same,growth inhibition,[14]; at 3.7 µM,-5%
same,growth inhibition,[14]; at 11.0 µM,-5%
same,growth inhibition,[14]; at 33.0 µM,7%
same,growth inhibition,[14]; at 100.0 µM,68%
same,growth inhibition,[15]; [17],-32%
same,growth inhibition,[15]; [18],46%
same,growth inhibition,[15]; at 50.0 µM,90.2% (active)
Cc1ccc(NC(Nc2ccc(C)cc2C)=C(C(Cl)=C(Cl)Cl)[N+](=O)[O-])c(C)c1,growth inhibition,[1]; at 1.2 µM,4%
same,growth inhibition,[1]; at 3.7 µM,10%
same,growth inhibition,[1]; at 11.0 µM,78% (active)
same,growth inhibition,[1]; at 33.0 µM,99% (active)
same,growth inhibition,[1]; at 100.0 µM,94% (active)
same,growth inhibition,[2]; at 1.2 µM,2%
same,growth inhibition,[2]; at 3.7 µM,3%
same,growth inhibition,[2]; at 11.0 µM,34%
same,growth inhibition,[2]; at 33.0 µM,99% (active)
same,growth inhibition,[2]; at 100.0 µM,96% (active)
same,growth inhibition,[3]; at 1.2 µM,8%
same,growth inhibition,[3]; at 3.7 µM,10%
same,growth inhibition,[3]; at 11.0 µM,19%
same,growth inhibition,[3]; at 33.0 µM,38%
same,growth inhibition,[3]; at 100.0 µM,71% (active)
same,growth inhibition,[4]; at 1.2 µM,0%
same,growth inhibition,[4]; at 3.7 µM,4%
same,growth inhibition,[4]; at 11.0 µM,21%
same,growth inhibition,[4]; at 33.0 µM,99% (active)
same,growth inhibition,[4]; at 100.0 µM,95% (active)
same,growth inhibition,[5]; at 1.2 µM,1%
same,growth inhibition,[5]; at 3.7 µM,4%
same,growth inhibition,[5]; [17],90% (active)
same,growth inhibition,[5]; at 11.0 µM,72% (active)
same,growth inhibition,[5]; at 33.0 µM,99% (active)
same,growth inhibition,[5]; [18],98% (active)
same,growth inhibition,[5]; at 50.0 µM,98% (active)
same,growth inhibition,[5]; at 100.0 µM,92% (active)
same,growth inhibition,[6]; at 1.2 µM,0%
same,growth inhibition,[6]; at 3.7 µM,5%
same,growth inhibition,[6]; [17],74% (active)
same,growth inhibition,[6]; at 11.0 µM,49%
same,growth inhibition,[6]; at 33.0 µM,99% (active)
same,growth inhibition,[6]; [18],98% (active)
same,growth inhibition,[6]; at 50.0 µM,98.8% (active)
same,growth inhibition,[6]; at 100.0 µM,94% (active)
same,growth inhibition,[7]; at 1.2 µM,2%
same,growth inhibition,[7]; at 3.7 µM,2%
same,growth inhibition,[7]; at 11.0 µM,25%
same,growth inhibition,[7]; at 33.0 µM,99% (active)
same,growth inhibition,[7]; at 100.0 µM,94% (active)
same,growth inhibition,[8]; [17],94% (active)
same,growth inhibition,[8]; [18],99% (active)
same,growth inhibition,[8]; at 50.0 µM,98.9% (active)
same,growth inhibition,[9]; at 1.2 µM,-3%
same,growth inhibition,[9]; at 3.7 µM,-1%
same,growth inhibition,[9]; at 11.0 µM,48%
same,growth inhibition,[9]; at 33.0 µM,99% (active)
same,growth inhibition,[9]; at 100.0 µM,94% (active)
same,growth inhibition,[10]; [17],27%
same,growth inhibition,[10]; [18],98% (active)
same,growth inhibition,[10]; at 50.0 µM,98.7% (active)
same,growth inhibition,[11]; at 1.2 µM,-2%
same,growth inhibition,[11]; at 3.7 µM,-4%
same,growth inhibition,[11]; [17],67%
same,growth inhibition,[11]; at 11.0 µM,30%
same,growth inhibition,[11]; at 33.0 µM,99% (active)
same,growth inhibition,[11]; [18],98% (active)
same,growth inhibition,[11]; at 50.0 µM,98.3% (active)
same,growth inhibition,[11]; at 100.0 µM,91% (active)
same,growth inhibition,[12]; at 1.2 µM,2%
same,growth inhibition,[12]; at 3.7 µM,4%
same,growth inhibition,[12]; at 11.0 µM,47%
same,growth inhibition,[12]; at 33.0 µM,99% (active)
same,growth inhibition,[12]; at 100.0 µM,94% (active)
same,growth inhibition,[13]; at 1.2 µM,1%
same,growth inhibition,[13]; at 3.7 µM,5%
same,growth inhibition,[13]; at 11.0 µM,35%
same,growth inhibition,[13]; at 33.0 µM,99% (active)
same,growth inhibition,[13]; at 100.0 µM,94% (active)
same,growth inhibition,[14]; at 1.2 µM,1%
same,growth inhibition,[14]; at 3.7 µM,11%
same,growth inhibition,[14]; at 11.0 µM,70% (active)
same,growth inhibition,[14]; at 33.0 µM,99% (active)
same,growth inhibition,[14]; at 100.0 µM,93% (active)
same,growth inhibition,[15]; [17],96% (active)
same,growth inhibition,[15]; [18],98% (active)
same,growth inhibition,[15]; at 50.0 µM,98.3% (active)
same,growth inhibition,[16]; at 1.2 µM,2%
same,growth inhibition,[16]; at 3.7 µM,7%
same,growth inhibition,[16]; at 11.0 µM,72% (active)
same,growth inhibition,[16]; at 33.0 µM,99% (active)
same,growth inhibition,[16]; at 100.0 µM,92% (active)
